Test results published in PubChem BioAssay (NCI).
This is part of a sample that, as a whole, favours compounds with a hit. Of some 79,000 tested, about 15% had one in any assay. A number with no mark means an inactive call. Active and inactive are the calls of the source. Rule as the data show it: active = growth inhibition above about 70%; inactive = the rest.

Key:
[1] = NCI Yeast Anticancer Drug Screen. Data for the rad50 strain (AID 155);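 also: 0% = growth of vehicle-only cultures of the same strain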; conditions: S. cerevisiae rad50 strain growth inhibition; at 50.0 µM; hits give high values
Summary of the method: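 Growth of the mutant yeast was measured after compound exposure and referenced to vehicle-treated cultures.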

[2] = NCI Yeast Anticancer Drug Screen. Data for the mec2-1 strain (AID 157); conditions: S. cerevisiae mec2-1 strain, at 50.0 µM, hits give high values
Summary of the method: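 Vehicle-treated cultures served as reference for growth inhibition of compound-exposed mec2-1 yeast.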

[3] = NCI Yeast Anticancer Drug Screen. Data for the sgs1 mgt1 strain (AID 161);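 also: 0% = growth of cultures given vehicle only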; conditions: S. cerevisiae sgs1 mgt1 strain, at 50.0 µM, hits give high values
Summary of the method: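 Inhibition of yeast growth, normalised to vehicle-treated controls, is reported for a strain bearing genetic alterations in DNA damage repair.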

[4] = NCI Yeast Anticancer Drug Screen. Data for the cln2 rad14 strain (AID 165);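 also: 0% = growth equal to vehicle treated cultures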; conditions: S. cerevisiae cln2 rad14 strain, at 50.0 µM, hits give high values
Summary of the method: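 Each compound was tested on cln2 rad14 yeast. Inhibition of growth was calculated against vehicle-exposed controls.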

[5] = NCI Yeast Anticancer Drug Screen. Data for the bub3 strain (AID 167); conditions: S. cerevisiae bub3 mutant strain, at 50.0 µM, hits give high values
Summary of the method: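 Whole-cell yeast assay. The mutant strain was incubated with compounds, and growth inhibition was determined by comparison with vehicle-treated cells.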

[6] = NCI Yeast Anticancer Drug Screen. Data for the mlh1 rad18 strain (AID 175); conditions: S. cerevisiae mlh1 rad18 strain growth inhibition; at 50.0 µM; hits give high values
Summary of the method: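 Vehicle-treated cultures served as the reference for growth inhibition in a yeast strain carrying DNA damage repair alterations exposed to each compound.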

Row | SMILES | growth inhibition [1] | growth inhibition [2] [%] | growth inhibition [3] | growth inhibition [4] | growth inhibition [5] | growth inhibition [6]
1 | Clc1ccc(C=Nc2ccc3c(c2)Cc2ccccc2-3)c(Cl)c1 | -5.15% | -33.6 | -21.6% | -3.85% | -35.2% | -2.4%
2 | CCOC(Cn1ccccc1=N)OCC | 12.8% | -11.7 | -12.6% | -40% | -7.3% | 4.15%
3 | COc1ccc([N+](=O)[O-])cc1NC(=S)NC(=O)c1cccc(Br)c1 | -8.6% | 4.2 | -0.1% | -63.6% | 3.7% | 1.55%
4 | CCOC(=O)CNC(=O)NC | 1.25% | 8.15 | -6.75% | -11.7% | -6.25% | 38%
5 | N#C/C(=N\N=C(/C#N)c1ccc(Cl)cc1)c1ccc(Cl)cc1 | -5.8% | -1.85 | -5.5% | -6.4% | -4.25% | -5.15%
6 | NC1=C(O)/C(=N/NS(=O)(=O)c2ccccc2)C(c2cccc(Cl)c2)O1 (stereo not drawn) | 30.4% | 23.4 | 48.5% | 13.8% | 11.7% | 21.7%
7 | CN(C)Cc1cc(N=Nc2ccc(Cl)cc2)ccc1O | 26.9% | 7.3 | 19.4% | 14.8% | 36.5% | 46.3%
8 | Nc1ccc2cccc(O)c2c1 | 44.1% | 24.2 | 12.9% | -9.4% | 34.2% | 32.4%
9 | Cc1ccc(N=Nc2c(O)ccc3n[nH]nc23)cc1 | 2.75% | 0.2 | 31.9% | -46% | 18.9% | 6.95%
10 | OC1(c2cccc(Cl)c2)C2=NCCCN2c2ccccc21 (stereo not drawn) | 5.05% | 8.45 | 6.7% | 21.6% | -28.4% | 5.75%
11 | O=C(CCC(O)(C(=O)c1ccccc1)c1ccccc1)c1ccccc1 (stereo not drawn) | 9.25% | 9.5 | -0.1% | 6.35% | 0.4% | 26.4%
12 | C[N+]1(C)CCCC(CO)(c2ccccc2)CC1 (stereo not drawn) | 10.2% | 13 | 3.3% | -15.5% | 14.9% | 7.7%
13 | ClCCn1nc2c(c1-c1ccccc1)CCc1ccccc1-2 | -8% | -1.05 | -10.4% | -19.4% | 11.1% | -2.85%
14 | CCCCOC(=O)NC | 44.6% | -6.7 | 12.8% | -15.9% | 7.85% | 22.2%
15 | CCN(CC)c1ccccc1-c1ccccc1 | 34.9% | 20.1 | 1.05% | -58.6% | 6.05% | 20.1%
16 | O=c1c2c(oc3c(Cl)cc(Cl)cc13)CCCC2 | 13.3% | -19.6 | -1.8% | 7.6% | 5.8% | 4.05%
17 | CCN(CC)CC(O)CO (stereo not drawn) | -4.55% | -16.6 | -17.1% | 5.9% | 2% | 1.35%
18 | Cc1ccccc1NCc1ccccc1[N+](=O)[O-] | 23.9% | 11.1 | 14.8% | -28.6% | -14.6% | 18.9%
19 | Cc1cc([O-])c([I+]c2ccccc2)c(=O)[nH]1 | 93.3% (active) | 66.8 | 97.8% (active) | 95.6% (active) | 95.5% (active) | 90.2% (active)

Row | SMILES | growth inhibition [1] | growth inhibition [2] [%] | growth inhibition [3] | growth inhibition [4] | growth inhibition [5] | growth inhibition [6]
20 | OCC(CO)(CO)COCC(CO)(CO)CO | 8.5% | -25.1 | 6.75% | 10% | -12.3% | 13.1%
21 | COc1c([N+](=O)[O-])ccc(C(OC(C)=O)OC(C)=O)c1OC(C)=O | 33.9% | 23.1 | 55.8% | 2.35% | 31.9% | 29.4%
22 | CSc1nc(C)cc(Nc2ccc(O)c(CN3CCOCC3)c2)n1 | 6.1% | -3.25 | -22% | -33.1% | -52% | 9.4%
23 | Cc1cc2nc3n(c2cc1C)C(=O)c1cc2ccccc2cc1-3 | -8.55% | 0.6 | 3.1% | 7.7% | -10.4% | 2.7%
24 | CCC(CCC(C)C1CCC2C3CC=C4CC(OC(=O)Nc5ccccc5)CCC4(C)C3CCC12C)C(C)C (stereo not drawn) | -23.4% | -28.1 | -15.9% | -38.5% | -1.5% | -26.4%
25 | Cc1noc(C)c1N=Nc1ccc2nonc2c1N | -15.5% | 7.6 | -14.1% | 16.5% | 9.35% | 3.05%
26 | Nc1ccc(Sc2nnc(N)s2)cc1 | -26% | -16.6 | -53.1% | 6.8% | -31.4% | -47.5%
27 | CCC1CN2CCc3c([nH]c4ccccc34)[C@@](C(=O)OC)(c3cc4c(cc3OC)N(C)C3C(O)(C(=O)OC)C(C(=O)OC)C5(CC)C=CCN6CCC43C65)C[C@@H](C2)[C@@H]1C(C)(C)C (stereo partly drawn) | -6.3% | -10 | -9% | -13.6% | -36.3% | -72.7%
28 | CC(O)CCC(C)(C)[N+](=O)[O-] (stereo not drawn) | 3.15% | -6.85 | 0.1% | 10.8% | 0.25% | -0.9%
29 | [N-]=[N+]=Nc1ccccc1C(=O)N1C(=O)c2ccccc2C(=O)N(C(=O)c2ccccc2N=[N+]=[N-])c2ccccc21 | 1.35% | 7.9 | 0.8% | 0.35% | 11.9% | -6.4%
30 | Cc1ccc(/C(C#N)=C/c2cccc([N+](=O)[O-])c2)cc1 | -3.1% | -30.2 | -32% | 24.4% | -17.4% | -4.15%
31 | O=C1OC(c2ccccc2)=N/C1=C\c1cccc2ccccc12 | -45.9% | -36.6 | -13.6% | 0.35% | -16.4% | -31.1%
32 | O=C(NC1CCCCC1)OCc1c(COC(=O)NC2CCCCC2)c2cccn2c2c1cnn2-c1ccccc1 | 3.7% | 3.4 | -27.6% | 3.1% | -2.95% | 19.1%
33 | CSC1=NC=C(C#N)C2=NC(c3ccc(Cl)cc3)NN12 (stereo not drawn) | 1.95% | 2 | 17.2% | 16.3% | 15.8% | 14.7%
34 | Cc1[nH]c2ccccc2c1C(=O)Cc1ccc(Cl)cc1Cl | -3.6% | 31.8 | 32.2% | -4.35% | 23.8% | 33.4%
35 | Cc1cnc(Cl)[nH]1 (tested in a mixture with another compound) | 2.7% | 1.55 | 2.15% | -47.5% | 14.8% | -5.5%
36 | CCOC(=O)CCC[n+]1cccc(C#N)c1 | 3.3% | 1.4 | 2% | -3.35% | -3.15% | -1.35%
37 | COc1cc(N=Nc2c[nH]c3ccccc23)c(OC)cc1N=Nc1ccc([N+](=O)[O-])cc1 | 26.3% | 16.8 | 0.6% | -22% | 13.7% | 34.8%
38 | O=C(C(=O)c1cccc(C(=O)C(=O)c2ccccc2)c1)c1ccccc1 | 5.45% | -10.6 | -15.2% | 17.3% | -29% | 9.5%
